This is an account of results in PubChem BioAssay (NCATS).

Molecules are shown by their SMILES. Records with an inconclusive call do not appear. Unmarked numbers belong to inactive results. The source made the active and inactive calls. Calls come from the whole dose curve; as a rule, active = well fitted cell-killing curve with a large enough effect; inconclusive = small, poorly fitted or top-dose-only effect, or effect the other way; inactive = no such curve, though single readings can be large or run the other way.
Potency is the fitted concentration of half-maximal effect.

The experiment is described as follows: Quantitative High-Throughput drug screen in 47 multiple myeloma cell lines against the NCATS MIPE library collection: ARD_JJKsccE7 cell viability assay (AID 1918929;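 for viability: 100% = DMSO-only wells and 0% = media-only wells without cells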). The settings on record: ARD myeloma cell line viability, CellTiter-Glo, 48 h; series mostly up to 45.8 µM; viability: at the top concentration. In short, it runs like this:
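Relative luminescence from CellTiter-Glo served as the viability signal, referenced to DMSO-treated (100%) and cell-free medium (0%) controls. Treatment lasted 48 hours at 37C with 500 cells per well.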
(In general: ATP-based viability assays read luminescence as a measure of living cells.)
The term viability denotes a read-out of living cells in per cent, often relative to untreated cells. In the case of `CN1C2CCC1CC(OC(=O)C(CO)c1ccccc1)C2` (configuration not stated), the “viability” value is 106%.

On to `O=C(Nc1ccc([N+](=O)[O-])cc1Cl)c1cc(Cl)ccc1O`, for which the Potency is 0.526 µM (active). On the same count and under the same terms, the figure for `CC[C@@]1(O)C(=O)OCc2c1cc1n(c2=O)Cc2cc3c(CN(C)C)c(O)ccc3nc2-1` is 2.64 µM (active). Take `Cc1cc(C(C)(C)C)c(O)c(C)c1CC1=NCCN1`: the “viability” value was 123%. `CS(=O)(=O)CCNCc1ccc(-c2ccc3ncnc(Nc4ccc(OCc5cccc(F)c5)c(Cl)c4)c3c2)o1`: the Potency was 6.62 µM (active).

On to `CC(=O)OCC(CCn1cnc2cnc(N)nc21)COC(C)=O`, for which the “viability” value is 117%.

In the case of `NCCS(=O)(=O)O`, the “viability” value is 157%. On to `O=C1c2c(O)ccc(O)c2C(=O)c2c(NCCNCCO)ccc(NCCNCCO)c21`, for which the Potency was 20.9 µM (active). Take `O=C(C1CCCCC1)N1CC(=O)N2CCc3ccccc3C2C1` (configuration not stated): the “viability” value is 116%. Still for that read-out and setting: the figure for `Cc1cc(C(C)(C)C)cc(C)c1CC1=NCCN1` is 89.2%; for `NC(=O)OCC(COC(N)=O)c1ccccc1` it is 118%. Regarding `CC(C)C(=O)Nc1ccc([N+](=O)[O-])c(C(F)(F)F)c1`, the Potency is 18.7 µM (active). As to `CC1(C)O[C@H]2CC(=O)OC[C@]23[C@H]2CC[C@@]4(C)[C@H](c5ccoc5)OC(=O)[C@H]5O[C@]54[C@]2(C)C(=O)C[C@@H]13`, the “viability” value was 124%. Consider `CCC1(c2ccccc2)C(=O)NCNC1=O`, for which the Potency was 14.8 µM (active). Still for that read-out and setting: the figure for `CCOC(=O)Nc1ccc(NCc2ccc(F)cc2)nc1N` is 18.7 µM (active).

In the case of `CN1CCC(=C2c3ccccc3CC(=O)c3sccc32)CC1`, the “viability” value was 131%. Turning to `CN1CCN(CCCN2c3ccccc3Sc3ccc(Cl)cc32)CC1`, the Potency was 16.6 µM (active).
